Assay outcomes as filed in PubChem BioAssay.
Hits are enriched below; roughly 3.3% of the tested compounds scored in any of these assays.
esBAF inh: SWI/SNF esBAF complex inhibition; mouse ES cells, Bmi1-luciferase knock-in reporter, 24 h; 100% = twice the neutral-well signal; reporter increase, % at 12.5 µM; 2% of 350,000 active; AID 602393; in the data active = activation above about 40%; inconclusive = no clear call, values can overlap the other calls;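 also: 0% = median of the plate's neutral control wells and 100% = double that signal; a rise in the Bmi1 reporter signal indicates esBAF inhibition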
Wnt bcat act: Wnt/beta-catenin pathway activation; Wnt/beta-catenin reporter cell assay, activator, plate reader; activation, % at 9.35 µM; 1.2% of 300,000 active; AID 743398; in the data active = activation above about 30%, passing the limit was not always enough; inconclusive = no clear call, values can overlap the other calls;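 also: 0% = neutral control wells and 100% = positive control wells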
Statin myotox sup: suppression of simvastatin myotoxicity. 0.78% of 330,000 active. rescue of ATP level, % at 7.49 µM. C2C12 myotubes + simvastatin, ATP luminescence, 48 h; scaled: DMSO 0, geranylgeraniol control 100;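 active = mean ATP rescue above about 67%, or every replicate alone reaching that limit, limit read from the data, passing the limit was not always enough; inconclusive = no clear call, values can overlap the other calls; inactive = mean under the limit and some replicate under it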;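 also: myotubes were challenged with 10 µM simvastatin during compound exposure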
FXN GAA850 act: frataxin GAA850 promoter activation; HEK293 lucGAA850 FXN promoter luciferase reporter, 24 h; percent of 10 µM SAHA response; 0.56% of 360,000 active; activation, % at 6 µM;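 active = activation above the average of all compounds screened plus 3 SD, cutoff fixed separately per campaign, cut at about 7.5% in these data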;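 also: 0% = DMSO wells and 100% = 10 µM SAHA wells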
MITF act: activators of MITF-driven TRPM1 promoter activity in SK-MEL-5 cells; SK-MEL-5 TRPM1-promoter luciferase, 24 h; % of positive control, neutral wells = 0; activation, % at 12.5 µM; 0.75% of 300,000 active;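 active = mean activation of at least 80% with every replicate also reaching 80%; inconclusive = mean reaches 80% but some replicate falls short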;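 also: 0% = neutral control wells and 100% = parthenolide positive control wells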
* hit, by the source's call; ! = not active in a repeat.

Cc1nc2ccccc2cc1C(=O)N/N=C/c1cccc([N+](=O)[O-])c1 was read as Wnt bcat act -5, FXN GAA850 act 3 and MITF act 4.
Screening COc1ccc(C(CNC(=O)c2ccc(N3CCCC3=O)cc2)N(C)C)cc1 (configuration not stated) returned esBAF inh 17, Statin myotox sup 84*, FXN GAA850 act 2 and MITF act 5.
`C/C=C/c1ccc2c(c1)O[C@@H](CN(C)C(=O)C1CCC1)[C@@H](C)CN([C@H](C)CO)S2(=O)=O` gave Statin myotox sup 11.
Cc1noc(C)c1S(=O)(=O)N(C)C[C@H]1Oc2c(NS(=O)(=O)c3ccc(F)cc3)cccc2C(=O)N([C@@H](C)CO)C[C@H]1C was read as esBAF inh 2.
C/C=C/c1cnc2c(c1)C(=O)N([C@H](C)CO)C[C@@H](C)[C@@H](CN(C)C(=O)C1CC1)O2 was read as esBAF inh -4 and Statin myotox sup -7.
CC(C)(C)N1C(=O)[C@H]2[C@@H](c3ccc(Br)cc3)N3C(=O)N(c4ccccc4)C(=O)[C@@]3(C)[C@H]2C1=O was read as esBAF inh 1, Wnt bcat act 0, Statin myotox sup 4, FXN GAA850 act 12* and MITF act -17.
`Cc1c(C(=O)Nc2nnc(C3CC3)s2)oc2ccccc12` gave esBAF inh 53*, Wnt bcat act 45*, Statin myotox sup 4, FXN GAA850 act 6 and MITF act 65.
`O=C(O)c1cccc2c1-c1ccccc1/C2=N\Nc1ccccc1` gave esBAF inh 63*, Wnt bcat act 25, Statin myotox sup 6, FXN GAA850 act 4 and MITF act 62.
Screening Cc1c(OC(C)C(=O)N[C@H](C(=O)O)c2ccccc2)ccc2c3c(c(=O)oc12)CCCC3 (some centres not stated) returned esBAF inh 1, Wnt bcat act -2, Statin myotox sup -10, FXN GAA850 act -1 and MITF act -5.
`CCOCC(=O)Nc1nc2ccc(C)cc2s1` gave FXN GAA850 act 1 and MITF act 74.
CCN1C(=O)[C@H]2[C@@H](c3ccc(C)cc3)N3C(=O)N(c4cccc(Cl)c4)C(=O)[C@@]3(Cc3ccccc3)[C@H]2C1=O was read as esBAF inh -5, Wnt bcat act -2, Statin myotox sup -1, FXN GAA850 act -2 and MITF act 1.
For CC(=O)Nc1cc(C(=O)OCC(=O)c2ccc(Cl)cc2Cl)ccc1C the results were esBAF inh 7, Statin myotox sup -32 and FXN GAA850 act -1.
Screening C[C@@H]1CN([C@H](C)CO)S(=O)(=O)c2ccc(C#C[C@@H](C)O)cc2O[C@@H]1CN(C)C(=O)C1CC1 returned esBAF inh -8 and Statin myotox sup 6.
CC(=O)Nc1cccc(-c2nnc(-c3ccccc3)o2)c1 was read as esBAF inh inconclusive, Wnt bcat act 35*, Statin myotox sup -11 and FXN GAA850 act 4.
For O=C(Cc1coc(-c2ccc(F)cc2)n1)Nc1ccccc1 the results were esBAF inh 7, Wnt bcat act 0, Statin myotox sup 106*, FXN GAA850 act 4 and MITF act 13.
`COc1cc(NC(=O)C2=C(N3CCOCC3)/C(=C/c3ccc(Cl)cc3)CC2)cc(OC)c1OC` gave FXN GAA850 act 1 and MITF act -4.
Screening O=C(NC(Cc1nn[nH]n1)C(=O)OCc1ccccc1)OCc1ccccc1 (configuration not stated) returned esBAF inh -3, Wnt bcat act 2, Statin myotox sup 7 and FXN GAA850 act 3.
O=C(CSc1nncs1)NCCCc1ccccc1 was read as Wnt bcat act 78*, FXN GAA850 act 2 and MITF act 4.
`CC(=O)Nc1ccc(N=Nc2c(C)[nH]n(C(N)=S)c2=O)cc1` gave esBAF inh 49*, Wnt bcat act 13, Statin myotox sup 4, FXN GAA850 act 3 and MITF act 6.
C[C@H]1CN([C@@H](C)CO)S(=O)(=O)c2ccc(C3=CCCC3)cc2O[C@@H]1CN(C)C(=O)c1ccccn1 was read as esBAF inh 7 and Statin myotox sup -21.
For COCCNc1nc(C)cc(-c2cc(C(=O)NCc3ccccc3)on2)n1 the results were esBAF inh 1, Wnt bcat act -1, Statin myotox sup -10, FXN GAA850 act 2 and MITF act -8.
Screening O=C(Cn1ccc([N+](=O)[O-])n1)N1CCCc2ccccc21 returned esBAF inh 9, Wnt bcat act 32*, Statin myotox sup 4, FXN GAA850 act 0 and MITF act 14.
For Cc1c(C(=O)NCc2ccoc2)oc2ccc3c(c12)C(=O)CC(C)(C)O3 the results were esBAF inh 104*, Statin myotox sup 6, FXN GAA850 act -3 and MITF act 52.
Screening Cc1ccc(-c2csc(NC(=O)COC(=O)c3cccc(S(=O)(=O)N4CCOCC4)c3)n2)cc1 returned Wnt bcat act 45*.
`Cc1ccc(C(=O)NNC(=O)c2ccco2)cc1` gave esBAF inh 51*, Wnt bcat act 21, Statin myotox sup 4, FXN GAA850 act 4 and MITF act 49.
Cc1c(C(=O)NCc2cccnc2)sc2nc(-c3ccc(F)cc3)cn12 was read as esBAF inh 66*, Wnt bcat act 0, Statin myotox sup -20 and FXN GAA850 act 1.
For COC(=O)c1sc(NC(=O)Cc2cccs2)nc1C the results were esBAF inh 42*, Statin myotox sup -9, FXN GAA850 act 0 and MITF act 38.
O=C(Nc1ccncc1)Nc1cccc(Cl)c1 was read as esBAF inh 4, Wnt bcat act 1, Statin myotox sup -11, FXN GAA850 act 1 and MITF act 23.
`O=C(O)C[C@H]1C[C@@H]2c3cc(NC(=O)c4ccc5c(c4)OCO5)ccc3O[C@@H]2[C@H](CO)O1` gave esBAF inh -2 and Statin myotox sup 2.
`C[C@H]1CN([C@@H](C)CO)C(=O)c2cc(NS(=O)(=O)c3ccc(Cl)cc3)ccc2O[C@H]1CN(C)Cc1ccc(Cl)c(Cl)c1` gave esBAF inh -3 and Statin myotox sup 64.
`O=c1[nH]c(-c2ccco2)nc2sc3c(c12)CCCC3` gave Wnt bcat act 39*, FXN GAA850 act 4 and MITF act 64.
COc1ccc(N=Cc2sc(O)c3ccccc23)cc1 was read as esBAF inh 82*, Wnt bcat act 34*, Statin myotox sup 180*, FXN GAA850 act 5 and MITF act 28.
Screening CCc1cc(C(=O)Nc2ncccc2O)sc1C returned Wnt bcat act 37*, FXN GAA850 act 1 and MITF act 2.
O=C(CSc1ncnc2sccc12)N1CCCCC1 was read as esBAF inh 72*, Wnt bcat act 9, Statin myotox sup 8, FXN GAA850 act 4 and MITF act 73.
`Nc1ccc2c(S(=O)(=O)O)cccc2c1S(=O)(=O)O` gave Wnt bcat act -3, Statin myotox sup 102*, FXN GAA850 act -1 and MITF act -1.
Screening CNC[C@H]1Oc2c(NC(=O)C3CCCCC3)cccc2C(=O)N([C@@H](C)CO)C[C@H]1C returned esBAF inh 1 and Statin myotox sup 31.
`CCC(C)NC(=O)c1cc(-c2ccc3c(c2)OCO3)on1` (configuration not stated) gave esBAF inh 3, Wnt bcat act 41*, Statin myotox sup -14, FXN GAA850 act 4 and MITF act 88*.
`COc1ccc(C(=O)NCCn2cc(SCC(=O)NCc3ccco3)c3ccccc32)cc1` gave esBAF inh 52*, Statin myotox sup 29, FXN GAA850 act -1 and MITF act 4.
